# Compounds with a hit are over-represented: about 3% of the library has one in this group of screens.
# A549 tox: kills or reduces viability of A549 cells in Nrf2 counter-screen; Potency, µM (titrated, usually from 46 µM), inactives show top-dose activity change, negative = cytotoxicity, hits mostly inhibitors; hit rate 0.16% among 390,000; A549 ARE-Fluc cells, CellTiter-Fluor viability, 18-24 h; further: on the % scale 0 is the no-effect control and ±100 the full control effect
#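 Cytotoxicity counterscreen: CellTiter-Fluor fluorescence was measured in A549 ARE_Fluc cells after 18-24 h of compound exposure in a concentration series. The subsequent BugLite luminescent read reports ARE-luciferase activity.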
# Nrf2 block: inhibitors of Nrf2 signaling; A549 ARE-Fluc reporter, luciferase luminescence, 18-24 h; Potency, µM (top dose mostly 46 µM), for the others: top-dose activity change, negative = inhibition, usual class: inhibitors; hit rate 2.1% among 360,000; AID 504444; further: on the % scale 0 is the no-effect control and ±100 the full control effect; nearly all actives have a fitted effect of over 60% in size
#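 A549 ARE_Fluc cells, 5000/well, 5% FBS OPTI-MEM; compounds in dose-response, 18-24 h at 37 °C/5% CO2; CellTiter-Fluor viability read (Ex 405/Em 525), then BugLite luciferase luminescence = Nrf2 activity.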
# GALK inhibitor: inhibitors of human galactokinase; P51570; Purified GALK, Kinase-Glo residual ATP luminescence; Potency, µM (titrated, usually from 57.5 µM), inactives show top-dose activity change, negative = inhibition, hits mostly inhibitors; hit rate 0.007% among 270,000; AID 1868; further: on the % scale 0 is the no-effect control and ±100 the full control effect
#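 5 nM enzyme, 35 uM ATP, 100 uM galactose, 20 mM HEPES pH8.0, 5 mM MgCl2; 1 h RT; residual ATP by Kinase-Glo Plus luminescence, qHTS format.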
# rTrxR1 inhibitor: inhibitors of rat thioredoxin reductase 1. O89049. recombinant rTrxR1, NADPH fluorescence consumption, selenite substrate. Potency, µM (doses to about 114 µM), for inactives: at the top dose activity change, negative = inhibition, actives largely listed as inhibitors. hit rate 1% among 390,000. AID 588453; further: on the % scale 0 is the no-effect control and ±100 the full control effect; nearly all actives have a fitted effect of over 65% in size
# Target sequence (O89049 whole entry, looked up): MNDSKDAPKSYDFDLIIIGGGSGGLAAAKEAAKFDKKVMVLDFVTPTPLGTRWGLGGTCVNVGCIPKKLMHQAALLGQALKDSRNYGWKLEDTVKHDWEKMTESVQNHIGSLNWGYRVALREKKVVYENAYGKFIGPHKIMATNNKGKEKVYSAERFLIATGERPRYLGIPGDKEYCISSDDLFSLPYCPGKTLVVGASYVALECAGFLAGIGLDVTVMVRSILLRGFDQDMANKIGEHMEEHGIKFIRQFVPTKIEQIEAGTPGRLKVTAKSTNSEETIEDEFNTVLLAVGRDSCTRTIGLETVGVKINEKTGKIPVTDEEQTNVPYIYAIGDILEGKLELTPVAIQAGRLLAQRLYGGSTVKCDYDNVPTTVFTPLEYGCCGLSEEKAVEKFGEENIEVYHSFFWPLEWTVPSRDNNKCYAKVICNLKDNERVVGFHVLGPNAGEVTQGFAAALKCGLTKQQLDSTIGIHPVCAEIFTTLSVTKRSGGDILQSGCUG
#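 Rat TrxR1 (90 nM in the dispensed reagent) was pre-reduced with 400 uM NADPH for 5 min at room temperature, then incubated with compound for 15 min. After 400 uM selenite was added, NADPH fluorescence (Ex 340/Em 450 nm) was followed for 8 min.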
# Nrf2 ARE act: activates Nrf2 signaling. AREc32 ARE-luciferase reporter (MCF7-derived line), luminescence, 24 h. Potency, µM (titrated, usually from 46.1 µM), for the others: top-dose activation, actives largely listed as activators. hit rate 0.31% among 410,000; further: % of control where 0% means no effect; nearly all actives have a fitted effect of over 65% in size
#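 Luminescent ARE reporter assay in AREc32_Fluc cells: overnight plating at 37 deg C, 24 hr compound incubation, Steady-Glo added, 30 min RT before reading.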
# TrxR1 substrate: rat thioredoxin reductase 1 substrate activity; Potency, µM (top dose mostly 114 µM), for inactives: at the top dose activity change, negative = substrate turnover; AID 588456; purified TrxR1 substrate turnover, NADPH consumption readout; hit rate 0.01% among 390,000; further: on the % scale 0 is the no-effect control and ±100 the full control effect; nearly all actives have a fitted effect of over 50% in size
#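 Rat TrxR1, dispensed at 90 nM, was prereduced with 400 uM NADPH (final) for 5 min at ~22 deg C, then incubated with compound 15 min before 400 uM selenite. A first-read NADPH fluorescence drop versus no-compound background flagged substrates.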
# Numbers without * were called inactive; u = inconclusive; x = no result given; [ ] = another dose, or the depositor's remark. The call rests on the fitted dose curve; in most records, active means well fitted curve in the direction sought with a large enough effect; inconclusive means small, poorly fitted or top-dose-only effect, or another doubt; inactive means no such curve, though single readings can be large; an effect the other way counts as inactive or inconclusive. Potency means the concentration at half of the fitted maximal effect.
SMILES,A549 tox,Nrf2 block,GALK inhibitor,rTrxR1 inhibitor,Nrf2 ARE act,TrxR1 substrate
CCc1cccc(C)c1NC(=O)c1cc(C)oc1C,-4%,x,0%,3%,0%,2%
O=C(COC(=O)c1nc(Cl)c(Cl)c(Cl)c1Cl)c1ccc[nH]1,-6%,20%,x,u,22µM*,-7%
COc1ccc(/C=C2/C=Cc3ccccc32)cc1,x,x,x,-16%,x,-1%
Cc1sc(NC(=O)c2ccco2)c(C(c2cccnc2)N2CCN(CCO)CC2)c1C (centres undefined),10%,2%,-3%,-8%,2%,-4%
C#CCn1c(=NC(=O)c2ccc(S(=O)(=O)N3CCc4ccccc4C3)cc2)sc2cc(S(N)(=O)=O)ccc21,5.2µM*,3.3µM*,0%,38%,-2%,52%
Cc1ccccc1S(=O)(=O)Cc1ccc(C(=O)N(C)C2CCCCC2)o1,-6%,-2%,-6%,56µM*,0%,4%
c1csc(CNc2ncnc3nc[nH]c23)c1,0%,u,-1%,13%,0%,2%
CC1(C)CC2CC(C)(CN2c2ncnc3ccccc23)C1 (centres undefined),u,10µM*,1%,-2%,0%,1%
CCOC(=O)N1CCC(Nc2ncnc3c2cnn3-c2ccccc2)CC1,-11%,16µM*,-1%,18%,3%,12%[57.1 µM]
COc1cc(OC)c(NS(=O)(=O)c2cc3c(cc2C)N(C(C)=O)CCO3)cc1Cl,17%,-11%,x,25%,3%,-1%
CSc1cccc(NC(=O)C(C)C)c1,0%,1%,1%,7%,1%,1%
COC(=O)C1=C(C)N(Cc2ccccc2)C(=S)N[C@H]1c1cccc(C(F)(F)F)c1,-21%,18µM*,x,3%,1%,-8%
Cc1nn(Cc2ccc(Cl)cc2Cl)c(C)c1NC(=O)c1ccc(COc2cc(Cl)ccc2Cl)o1,-23%,12µM*,5%,-9%,0%,-2%
Cc1ccc(Sc2c(C)nn(C(=O)c3ccc(Cl)cc3)c2C)cc1,1%,6%,x,-6%,3%,2%
CC(C)(C)c1ccc(C(=O)NCC(=O)OC(C(=O)Nc2cc(C(F)(F)F)ccc2Cl)c2ccccc2)cc1 (centres undefined),1%,u,x,x,x,x
CCNc1nc(NC(C)C)nc(N(C#N)CCOc2ccc(Cl)cc2Cl)n1,x,9.2µM*,3%,4%,4%,2%
COc1ccc(N2CCN(C(CNS(=O)(=O)c3ccc(OC)c(C)c3)c3ccco3)CC2)cc1 (centres undefined),-7%,x,x,11%[57.1 µM],1%,-4%[57.1 µM]
COc1ccc(/C(N)=N/OC(=O)c2cccs2)cc1OC,-12%,u,-2%,21%[57.1 µM],u,11%[57.1 µM]
O=C(CCN1CCC2CCC(C2)C1)c1ccc(F)cc1 (centres undefined),-17%,9%,x,1.6µM*,0%,7%[11.4 µM]
Cc1ccc(CN(C)C(=O)c2ccccc2Oc2ccccc2)o1,4%,3%,-1%,11µM*,0%,7%
CCOc1ccc(N(CC(=O)Nc2cccc(Cl)c2)S(=O)(=O)c2c(C)noc2C)cc1,u,23µM*,1%,-9%,0%,-13%
O=C(CC1C(=O)NCCN1Cc1cccc(Oc2ccccc2)c1)NCCc1ccccn1 (centres undefined),0%,u,-2%,-13%[57.1 µM],2%,-6%[57.1 µM]
COc1ccc(NC(=O)COc2ccc(N(C)S(=O)(=O)c3ccc(Cl)cc3)cc2)cc1,-16%,13µM*,x,11%,-1%,-1%
COc1ccc(F)cc1NC(=O)C1CCN(c2nc(-c3ccc(OC)c(OC)c3)no2)CC1,-1%,7%[9.27 µM],x,6%,8%,-5%
CCCCCCCCCC[n+]1ccc(/C=C/c2c(C)[nH]c3ccccc23)cc1,x,x,x,u,x,2%
SMILES,A549 tox,Nrf2 block,GALK inhibitor,rTrxR1 inhibitor,Nrf2 ARE act,TrxR1 substrate
COc1ccc(N2CCN(C(=O)c3ccc4nc(N5CCC(C)CC5)sc4c3)CC2)cc1,-4%,u,x,14%,5%,-1%
O=C(CNC(=O)c1cccc(OC(F)F)c1)Nc1ccc(Cl)cc1,-8%,26µM*,6%,13%,0%,4%
CCC(C(=O)Nc1cc(C)ccc1C)n1c(=O)c(C(F)(F)F)nc2ccccc21 (centres undefined),18%,0%,x,18%[57.1 µM],-1%,2%[57.1 µM]
CC(C)(C)c1ccc(OCCSc2nc(-c3cccs3)nc3cc(=O)[nH]n23)cc1,-5%,-22%,x,69%[57.1 µM],4%,60%[57.1 µM]
OCCCn1c(-c2ccc(F)cc2)csc1=Nc1ccc(F)cc1,5%,-23%,x,-5%,3%,-11%
O=C1CNC(=O)/C1=C/c1ccc(Br)cc1,1%,10%,3%,23%[11.4 µM],-1%,-18%[11.4 µM]
Cc1ccc(Cn2cc(CCC(=O)NCC(C)c3ccccc3)c3ccccc32)cc1 (centres undefined),u,18µM*,x,22%,2%,-4%
Cn1nc(C(F)(F)F)c2cc(C(=O)Nc3ccc(C(F)(F)F)cc3)sc21,u,23µM*,x,6%[57.1 µM],0%,5%[57.1 µM]
COc1cccc(C2C(C#N)=C(NC(=O)NCc3ccccc3)Oc3ccc4ccccc4c32)c1 (centres undefined),u,-7%,x,x,x,x
O=C(NNC(=O)C(c1ccccc1)c1ccccc1)c1ccccn1,u,15µM*,-1%,10%[57.1 µM],13%,3%
Cc1csc(CNc2ncnc3cc(-c4ccc5c(c4)OCO5)ccc23)n1,-8%,-5%,x,x,x,x
O=c1c2c3c(sc2nnn1Cc1ccc(Br)cc1)CCCC3,5%,-20%,x,-1%,4%,-1%
O=C(Nc1ccc(F)cc1)c1cccc(N2C(=O)C3C4C=CC(C5CC45)C3C2=O)c1 (centres undefined),-12%,15µM*,6%,25%,0%,0%
O=C(NC(=S)Nc1cccc2cccnc12)c1ccccc1,-2%,u,1%,1%,4.5µM*,1%
CCOc1ccc(NCc2cccn2-c2nnc(N3CCC(C(=O)NCc4ccccc4Cl)CC3)s2)cc1,2%,5%,x,11%,5%,-3%
CCOc1ccc(C(=O)CCN2CCCCC2)cc1,-2%,16%,6%,0.71µM*,u,13%
Cc1noc(/C=C/c2ccco2)c1S(=O)(=O)N1CCC(C(=O)N(C)Cc2ccccc2)CC1,-3%,-3%,1%,71µM*,8%,-12%

# High-throughput results deposited in PubChem BioAssay by National Center for Advancing Translational Sciences (NCATS).
